# 3CLpro inhibitor – SARS-CoV 3CLpro protease inhibition. P0C6X7. recombinant SARS-CoV 3CLpro, quenched FRET peptide cleavage. inhibition, % at 6 µM. 290,000 compounds, 0.14% hits. AID 1706; in the data active means inhibition above about 12%
# CCHF vOTU inh – CCHFV vOTU protease inhibition. Pep-AMC fluorescence. inhibition, % at 11.5 µM. 370,000 compounds, 0.55% hits; further: 0% = vehicle wells with enzyme and 100% = no enzyme wells
# RecA intein inh – blocks M. tuberculosis RecA intein splicing. P9WHJ3. 290,000 compounds, 0.75% hits. inhibition, % (no concentration beside the values). cell-free RecA intein splicing, fluorescence; in the data active means inhibition above about 30%;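 further: 0% = vehicle wells and 100% = reference inhibitor control wells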
# FBA Mtb inh – Mtb fructose-bisphosphate aldolase inhibition | P9WQA3 | purified M. tuberculosis FBA, fluorescence read-out | inhibition, % at 1 µM | 360,000 compounds, 2.3% hits; in the data active means inhibition above about 27%;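 further: 0% = vehicle and 100% = reference inhibitor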
# Target sequence (P9WQA3 whole entry, looked up): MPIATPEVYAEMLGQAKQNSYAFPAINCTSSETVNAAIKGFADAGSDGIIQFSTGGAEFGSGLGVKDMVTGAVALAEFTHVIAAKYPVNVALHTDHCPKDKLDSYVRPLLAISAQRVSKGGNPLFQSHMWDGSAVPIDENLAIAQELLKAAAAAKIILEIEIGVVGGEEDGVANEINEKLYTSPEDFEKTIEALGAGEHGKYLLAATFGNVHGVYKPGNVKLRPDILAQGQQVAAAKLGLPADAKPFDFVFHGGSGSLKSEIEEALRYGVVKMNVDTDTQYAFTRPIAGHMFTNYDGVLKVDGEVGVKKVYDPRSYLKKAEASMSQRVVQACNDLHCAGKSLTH
# DUSP3 inh – DUSP3 (human) phosphatase inhibition; P51452; recombinant VHR phosphatase, pNPP absorbance; inhibition, % at 13.3 µM; 290,000 compounds, 0.52% hits; AID 1654; in the data active means inhibition above about 50%
# Target sequence (P51452 whole entry, looked up): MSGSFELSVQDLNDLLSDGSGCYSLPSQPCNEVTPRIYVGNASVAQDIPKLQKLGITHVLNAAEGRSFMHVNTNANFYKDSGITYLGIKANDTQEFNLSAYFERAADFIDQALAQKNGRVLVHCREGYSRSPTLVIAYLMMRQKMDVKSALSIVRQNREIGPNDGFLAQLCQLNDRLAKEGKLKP
# GDH-TPI inh – counter-screen for M. tuberculosis FBA inhibitors: GDH-TPI coupled enzymes | GDH-TPI coupled enzyme counterscreen, NADH absorbance | inhibition, % at 4.8 µM | 360,000 compounds, 1.2% hits | AID 588335;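 further: 0% = DMSO wells and 100% = wells lacking the enzyme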
# GFP chromo cs – counter-screen: blocks GFP chromophore formation. shares compounds with RecA intein inh. cell-free GFP chromophore formation, fluorescence. EC50, µM. 2,100 compounds, 83% hits; call rule not given here
# Active calls of the source: *; . = not tested or not shown; + = active, no number. Most compounds without a hit are left out; they make up all but 4.7% or so of the library. Unless noted, no stated cut-off is given here; in the data, active means inhibition above about 30%; inactive means the rest.
SMILES,3CLpro inhibitor,CCHF vOTU inh,RecA intein inh,FBA Mtb inh,DUSP3 inh,GDH-TPI inh,GFP chromo cs
CN(CCC#N)C(=O)Cn1nc(Cc2ccncc2)c2ccccc2c1=O,1,-7,49*,1,17,5,>38
Cn1cnnc1SCC(=O)NC1CC1,.,-18,.,-2,.,-1,.
Cc1sc(NC(=O)CSC2=NCCS2)nc1-c1ccccc1,3,10,45*,2,16,2,>38
N#C/C(=C\c1cc(Cl)c(OCc2ccc(Cl)cc2)c(Cl)c1)C(N)=O,0,.,44*,.,7,.,>38
CC1(C)CC(=O)c2cc(OCC(=O)N3CCN(c4ccccc4F)CC3)ccc2O1,3,-16,-9,18,10,7,.
Cc1nc(C)c(C(=O)OCC(=O)NCc2ccccc2)s1,.,0,.,1,.,4,.
COCCCNC(=S)NCCNc1nc2cc(C)cc(C)c2cc1C#N,1,-20,-17,21,22,2,.
COc1cc(/C=C2/C(=O)N(c3ccccc3)N=C2C)ccc1OS(=O)(=O)c1ccccc1,-5,.,70*,.,7,.,1.9*
C/C(CC(=O)Nc1cccnc1)=N\NC(=O)c1ccc([N+](=O)[O-])c(Cl)c1,4,5,61*,2,2,11,35*
Cc1ccc([C@H]2C[C@@H](n3cc(COC(=O)c4ccccc4)nn3)[C@H](O)CN2C(=O)C2CCCCC2)cc1,.,8,.,-2,.,-10,.
CCOC(=O)C1=CCN(S(=O)(=O)c2ccc(Br)cc2)C1c1ccc(Br)cc1 (stereo unspecified),.,-2,.,.,.,.,.
CCOc1ccc(NC(=O)CN(C)C2=NS(=O)(=O)c3ccccc32)cc1,.,-6,.,-1,.,-4,.
O=C(Nc1ccc(N2CCOCC2)cc1)Nc1ccc2nsnc2c1,-3,-8,54*,-1,13,-4,>38
CCCCOc1ccc(/C=C(\C(=O)O)c2ccc(S(=O)(=O)N3CCCC3)s2)cc1,.,24,.,2,.,24,.
CC1(Cc2cc(Cl)ccc2C(F)(F)F)C(=O)Nc2ccc(-c3ccc(F)c(Cl)c3)cc21 (stereo unspecified),.,20,.,-5,.,8,.
CN1CCN(C2=C(Cl)C(=O)N(c3ccc(Cl)cc3)C2=O)CC1,0,.,33*,4,-5,13,0.16*
Cc1cccc(N2C(=O)C(Cl)=C(N3CCOCC3)C2=O)c1,-6,1,87*,0,1,24,4.5*
COc1ccc2nc3cccc(OC)c3nc2c1,-13,6,45*,-4,-11,-8,24*
O=C(NCCNC(=O)c1ccc([N+](=O)[O-])cc1)c1ccncc1,-2,-4,5,-7,13,7,.
Cc1cccc(OCC(=O)N2CCC3(CC2)CC(=O)c2ccccc2O3)c1,.,-4,-1,6,.,8,.
COC(=O)C1=C(N)Oc2cc(C)n(CC3CCCO3)c(=O)c2C1c1ccccc1OC (stereo unspecified),-2,0,-1,2,19,5,.
O=C(NCCCCC(NC(=O)c1ccccc1)C(=O)O)OCc1ccccc1 (stereo unspecified),.,-13,.,.,.,.,.
O=C(NC(=S)NNC(=O)c1ccccc1O)c1ccco1,-2,-13,36*,5,-2,31*,>38
N#CC1(C#N)CC(C=O)=C(N)C1(C#N)CC(=O)C12CC3CC(CC(C3)C1)C2 (stereo unspecified),3,-10,41*,-4,12,14,19*
CCC(OC(=O)CNS(=O)(=O)c1ccccc1)C(=O)c1ccccc1 (stereo unspecified),2,9,0,4,7,4,.
SMILES,3CLpro inhibitor,CCHF vOTU inh,RecA intein inh,FBA Mtb inh,DUSP3 inh,GDH-TPI inh,GFP chromo cs
Cc1cc2oc(=O)cc(COC(=O)c3n[nH]c4ccccc34)c2cc1C,0,-1,-7,7,3,7,.
CCOc1cc(C(c2c(C)[nH][nH]c2=O)c2c(C)[nH][nH]c2=O)ccc1OC(=O)c1cccc([N+](=O)[O-])c1,3,18,92*,-3,6,1,0.44*
COc1ccccc1CCn1cnc(-c2cccc(F)c2)c1C(C)C,.,19,.,.,.,.,.
Cc1ccccc1C(=O)N[C@H](C(=O)N1CCC[C@H]1C(=O)NCc1ccccc1)c1ccccc1,.,4,.,.,.,.,.
c1ccc(-c2nc(N3CCCCCC3)c3ccccc3n2)nc1,0,7,32*,3,10,12,>38
COc1nc(N/N=C/c2ccc(-c3ccccc3[N+](=O)[O-])o2)nc(N2CCOCC2)n1,-5,0,61*,-1,16,19,35*
CC(C)Oc1cccc(C(=O)C2CCCN(C(=O)c3csnn3)C2)c1 (stereo unspecified),3,3,52*,1,8,-2,>38
CN1OC[C@@H]2CN(CC3CCCCC3)[C@H](c3ccc(-c4ccc(C#N)cc4)cc3)C[C@@H]21,.,13,.,.,.,.,.
O=C(NCCCc1ccc(F)cc1)C1CCC(=O)N(CCCN2CCCC2=O)C1 (stereo unspecified),-2,6,0,3,-9,7,.
COC(=O)[C@@]12C[C@@H](CC(=O)NCC3CCCCC3)C(=O)N(Cc3cccc4ccccc34)C1=CCC(C)(C)C2,.,-7,.,.,.,.,.
Cc1sc2nc(-c3ccc(Br)cc3)oc(=O)c2c1C,6,.,-7,1,11,-3,.
O=C(CCCCCN1C(=O)C2C3C=CC(C3)C2C1=O)Nc1ccc(Cl)cc1 (stereo unspecified),.,1,.,.,.,.,.
CCN(CC(=O)Nc1cccc(OC)c1)CC(=O)Nc1ccc(C)cc1Cl,-1,4,2,0,-24,-4,.
Cc1ccc(N2C(=O)C(Cl)=C(N3CCN(C)CC3)C2=O)c(C)c1,1,-4,81*,-6,3,8,6.4*
COC(=O)c1cc(NC(=O)Nc2ccccc2OC)cc(C(=O)OC)c1,7,-4,40*,2,9,5,>38
CCC(=O)Nc1sccc1C(=O)OC,0,.,0,1,-4,4,.
C/C(CC(=O)N1CCN(C=O)CC1)=N\NC(=O)c1cccc([N+](=O)[O-])c1,-5,2,71*,4,9,-3,33*
[O-][n+]1c2c(nc3c1-c1ccccc1C3O)CCCC2 (stereo unspecified),4,.,41*,.,22,.,33*
Cn1cnc([N+](=O)[O-])c1S(=O)(=O)c1cccc(Cl)c1,1,19,61*,0,5,2,27*
CCCCCCCCN1C(=O)[C@H](CC(=O)NCCCOCCCC)C[C@@]2(C(=O)OC)CC(C)(C)CC=C12,.,22,.,.,.,.,.
Cc1ccc(S(=O)(=O)Nc2ncccn2)cc1,5,0,-5,4,7,10,.
O=C(c1cccs1)[C@@H]1[C@@H]2C(=O)N(Cc3ccc4c(c3)OCO4)C(=O)[C@@H]2C2c3ccccc3C=CN21 (stereo partly specified),6,.,38*,.,27,.,4.2*
CCNc1nc(NCC)nc(NS(=O)(=O)c2ccc(N)cc2)n1,3,-1,0,-1,-17,-3,.
CCOc1ccc(S(=O)(=O)Nc2ccc(C(=O)NCC(C)(C)N3CCOCC3)cc2)cc1,.,-1,-3,-1,.,-4,.

# Screening data (PubChem BioAssay)
